According to PubChem BioAssay (NCI):
Where “and” joins values, the source holds several entries; their conditions need not be identical. Equal values may be shown once. The panel holds about 83,000 compounds, 20% with a hit somewhere; the sample as a whole holds those more often.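 Note: values are percent growth. 100 is the growth of untreated cells, values between 100 and 0 indicate rising inhibition; between -100 and 0 indicates cell death.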 Calls of active or inactive are those of the source. Rule for the calls: active = growth percent below 10; inactive = the rest.

How the values were obtained:
Assay in all cases: NCI-60 one-dose screen, 48 h (100 = growth as untreated, 0 = no growth, -100 = all killed)
Conditions in all cases: 10 µM
[1] = tested on: T-47D breast
[2] = tested on: BT-549 breast
[3] = tested on: MDA-MB-435 melanoma
[4] = tested on: SW-620 colon
[5] = tested on: MCF7 breast
[6] = tested on: HCT-116 colon
[7] = tested on: HCC-2998 colon
[8] = tested on: KM12 colon
[9] = tested on: MDA-MB-468 breast

Row | Compound | growth [1] | growth [2] | growth [3] | growth [4] | growth [5] | growth [6] | growth [7] | growth [8] | growth [9]
1 | N#Cc1c(NC(=O)c2ccc(C(F)(F)F)cc2C(F)(F)F)sc2c1CCC(=O)C2 | -22.7% (active) | -65.3% (active) | -53.6% (active) | -43.7% (active) | -10.6% (active) | 0.663% (active) | -2.99% (active) | -34.2% (active) | -79.9% (active)
2 | O=C(CSc1nnc(-c2ccc3nc(-c4ccccc4)[nH]c3c2)o1)Nc1ccc(Cl)cc1 | 23.8% (inactive) | 55% (inactive) | 40.2% (inactive) | 66.8% (inactive) | 16.3% (inactive) | 36.4% (inactive) | 22.2% (inactive) | 33% (inactive) | 55.8% (inactive)
3 | COc1ccc(/C=C/C(=O)c2ccc(S(=O)(=O)NCCNc3nc(Nc4ccc(F)cc4)nc(N(C)C)n3)cc2)cc1 | 18.4% (inactive) | 36.2% (inactive) | 25.1% (inactive) | 26.4% (inactive) | -15.2% (active) | -67% (active) | 59.3% (inactive) | -26.1% (active) | -3.57% (active)
4 | O=S(=O)(Nc1ncccn1)c1ccc(-n2c(-c3ccccc3)nc(-c3ccccc3)c2-c2ccccc2)cc1 | 52.2% (inactive) | 69% (inactive) | 101% (inactive) | 91.9% (inactive) | 71.1% (inactive) | 86.4% (inactive) | 89.3% (inactive) | 88.4% (inactive) | 85.7% (inactive)
5 | CN(CCF)c1ccc(/C=C/C(=O)c2ccc(N)cc2O)cc1 | 50.7% (inactive) | 64.1% (inactive) | 81.8% (inactive) | 90.3% (inactive) | 71.1% (inactive) | 73% (inactive) | 88.5% (inactive) | 44.4% (inactive) | 51.4% (inactive)
6 | CNCc1cccc2c1OCCCCCC[C@@](C)(O)CC1(CC1)S(=O)(=O)c1ccc(cc1)-c1cnc(N)c(n1)C(=O)N2 | 33.7% (inactive) | -75.2% (active) | -95.2% (active) | -84.6% (active) | -90% (active) | 0.182% (active) | -100% (active) | -68.7% (active) | -98% (active)
7 | COc1cccc2nc(Nc3cccc(NC(=O)c4ccc(CN5CCCN(C)CC5)c(C(F)(F)F)c4)c3)ccc12 | -55.9% (active) | -92.5% (active) | -100% (active) | -97.5% (active) | -90% (active) | -64.7% (active) | -96.6% (active) | -63.9% (active) | -87.9% (active)
8 | Cc1cc(C(F)(F)F)ccc1C(=O)Nc1sc2c(c1C#N)CCC(=O)C2 | -34% (active) | -76.1% (active) | -48.1% (active) | -34.4% (active) | 2.31% (active) | 5.39% (active) | -10.6% (active) | -8.98% (active) | -44.4% (active)
9 | COc1ccc2c(c1)N=C(C(=O)O)/C2=C/c1sc(Nc2ccc(O)cc2)nc1O | 45.4% (inactive) | 55.4% (inactive) | 8.85% (active) | 74.7% (inactive) | 27.9% (inactive) | 64.7% (inactive) | 74.7% (inactive) | 57.9% (inactive) | 12.3% (inactive)
10 | O=C(Nc1cccc([N+](=O)[O-])c1)Nc1cccc([N+](=O)[O-])c1 | 40.6% (inactive) | 67.1% (inactive) | 90.3% (inactive) | 87.9% (inactive) | 72.5% (inactive) | 54.4% (inactive) | 88% (inactive) | 70.6% (inactive) | 7.95% (active) and 24.6% (inactive)
11 | Cc1cccc2cc(-c3cc(-c4ccccc4)nc(=O)[nH]3)c(Cl)nc12 | 76.7% (inactive) | 84.4% (inactive) | 99.8% (inactive) | 87.7% (inactive) | 29.3% (inactive) | 63.4% (inactive) | 102% (inactive) | 73.5% (inactive) | 83.6% (inactive)
12 | CC(=O)Nc1ccc(-c2cn(-c3cccc(C(=O)Nc4cc(C(F)(F)F)cc(C(F)(F)F)c4)c3)nn2)cn1 | 33.9% (inactive) | -39.6% (active) | -34.3% (active) | -31.5% (active) | -25% (active) | 10.6% (inactive) | -62.1% (active) | -27.6% (active) | -46.5% (active)
13 | CC1CC(c2ccc(N(C)C)cc2)=NN1c1nc(O)c(C2=c3cc(Br)ccc3=NC2=O)s1 (configuration not stated) | 66.7% (inactive) | 85% (inactive) | 102% (inactive) | 78.9% (inactive) | 78.6% (inactive) | 66.8% (inactive) | 32.1% (inactive) | 73.2% (inactive) | 54.2% (inactive)
14 | O=C(O)CCCCCCCCCCN1C(=O)/C(=C/c2cnc(-c3ccccc3)s2)SC1=S | 74.2% (inactive) | 106% (inactive) | 87% (inactive) | 44.1% (inactive) | 28.8% (inactive) | 31.8% (inactive) | 124% (inactive) | 24.6% (inactive) | 90.9% (inactive)
15 | CCN1CCN(c2ccc(NC(=O)Nc3ccc(-c4cc(C(=O)NC)c5ncccc5n4)cc3)cc2C(F)(F)F)CC1 | 49.4% (inactive) | -96% (active) | -100% (active) | -100% (active) | -83.1% (active) | -100% (active) | -100% (active) | -98.8% (active) | -96.4% (active)
16 | COc1ccc(NC(=O)Cn2c(/C=C/c3ccc(N(C)C)cc3)nc3ccccc3c2=O)cc1 | 44.2% (inactive) | -9.99% (active) | 54.3% (inactive) | 48% (inactive) | 21.5% (inactive) | 28.6% (inactive) | 63% (inactive) | 50.5% (inactive) | -25.4% (active)
17 | CCOP(=O)(OCC)O[C@H]1CC[C@]2(C)[C@H]3CC[C@@H]4[C@@H]([C@](C)(O)CCC=C(C)C)CC[C@@]4(C)[C@]3(C)CC[C@H]2C1(C)C | 9.26% (active) | -14.5% (active) | 29.9% (inactive) | 14.9% (inactive) | -0.325% (active) | 9.92% (active) | 36% (inactive) | 21.1% (inactive) | -23.3% (active)
18 | Cc1cc(C)nc(SCC(=O)Nc2ccc(S(N)(=O)=O)cc2)n1 | 105% (inactive) | 132% (inactive) | 107% (inactive) | 116% (inactive) | 96.6% (inactive) | 111% (inactive) | 109% (inactive) | 107% (inactive) | 98.2% (inactive)
19 | COc1cc(/C=N/NC(=O)c2ccc3nc(-c4ccc(Cl)cc4)[nH]c3c2)cc(OC)c1OC | -58.6% (active) | -81.5% (active) | -67.3% (active) | -22.1% (active) | -72.8% (active) | -67.5% (active) | -39.7% (active) | -33% (active) | 107% (inactive) and -89.3% (active)
20 | COc1cccc(-c2ccc(/C=N/NC(=O)c3[nH]c4ccc(Br)cc4c3-c3ccccc3)o2)c1 | 54.7% (inactive) | 25.8% (inactive) | -30.7% (active) | 24.6% (inactive) | 4.65% (active) | -7.28% (active) | 11.8% (inactive) | 10.8% (inactive) | -2.92% (active)
21 | Cc1cc(=O)oc2cc(OCCCCOc3ccc(/C=C/C(=O)Nc4ccccc4[N+](=O)[O-])cc3)ccc12 | 100% (inactive) | 117% (inactive) | 112% (inactive) | 114% (inactive) | 97% (inactive) | 115% (inactive) | 120% (inactive) | 109% (inactive) | 169% (inactive)
22 | O=C(Nc1ccncc1)c1ccc(-n2c(=O)[nH]c3ccccc3c2=O)cc1 | 81.7% (inactive) | 92.6% (inactive) | 103% (inactive) | 101% (inactive) | 92.3% (inactive) | 99.1% (inactive) | 107% (inactive) | 110% (inactive) | 69.6% (inactive)
23 | O=C1Nc2cc(Cl)ccc2/C1=C/c1cccc(OCc2ccccc2)c1 | 14.7% (inactive) | -21.8% (active) | 10.5% (inactive) | 8.71% (active) | 2.6% (active) | 3.32% (active) | -39% (active) | 4.45% (active) | 11.9% (inactive)
24 | Cc1ccn2c(C(=O)c3ccc(Br)cc3)cc(-c3cc(-c4ccc(N(C)C)cc4)c(C#N)c(N)n3)c2c1 | 50.5% (inactive) | 61.9% (inactive) | 65% (inactive) | 41.5% (inactive) | 46.2% (inactive) | 36.2% (inactive) | 64.6% (inactive) | 62.4% (inactive) | -15% (active)
25 | COc1ccc(-c2nc(-c3ccccc3)c(-c3ccccc3)n2-c2ccc(S(=O)(=O)Nc3ncccn3)cc2)cc1OC | 43.1% (inactive) | 68.3% (inactive) | 95.1% (inactive) | 98.1% (inactive) | 71.2% (inactive) | 67.4% (inactive) | 82.8% (inactive) | 78.3% (inactive) | 67.8% (inactive)
26 | c1ccc(C(=C(c2ccc(OCCN3CCCCC3)cc2)c2ccc(OCCN3CCCCC3)cc2)C2CCCC2)cc1 | -1.48% (active) | -54.7% (active) | -98.5% (active) | -62.6% (active) | -71.1% (active) | -62.8% (active) | -99.5% (active) | -80.5% (active) | -87.8% (active)
27 | O=C1NC(=NC23CC4CC(CC(C4)C2)C3)N/C1=C\c1ccc2ncoc2c1 | -0.573% (active) | -20.6% (active) | 16.8% (inactive) | 9.67% (active) | 1.42% (active) | 27.6% (inactive) | -5.81% (active) | 4.28% (active) | -60% (active)
28 | Cn1c(O)c(N=Nc2nc(-c3cc4ccccc4oc3=O)cs2)c2cc(Br)ccc21 | 82.8% (inactive) | 59.6% (inactive) | 106% (inactive) | 99.8% (inactive) | 77.4% (inactive) | 48.9% (inactive) | 97.7% (inactive) | 95.5% (inactive) | 41.8% (inactive)
